The supplement of paper PMC10849652
The full data set covers some 7,900 targets. This sample favours those with a hit. About 0.6% of all pairs of compound and target were hits.

Tests used:
Experiment in all cases: log2 fold change, soluble protein after heating vs DMSO (PISA); higher = thermal stabilisation; K562 cells, 10 uM, 30 min; active = over 0.2 and 3.5 SD of the protein, either way, in both replicates (recomputed)
erlotinib = compound: C#Cc1cccc(Nc2ncnc3cc(OCCOC)c(OCCOC)cc23)c1 [erlotinib]
In short: (§1)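 Aliquots of K562 cells (2×10^6 cells/mL) treated with 10 μM compound for 30 min were heated for 3 min over 48°C-58°C. After pooling and extraction in PBS with 0.5% NP-40 at 4°C, soluble protein from a 21,000xg, 90 min spin was quantified by TMTpro 16plex LC-MS/MS with channel sums equalised. Thermal stability is expressed against control samples, from duplicates, as a log2 fold change.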

[1] = compound: C/C(=N\NC(=O)C1=CC(=CC=C1)S(=O)(=O)N2CCOCC2)/C3=C(C=CC(=C3)Cl)O
In short: as §1

[2] = compound: C1=CC(=C(C=C1Cl)C2=NC3=NC=CN=C3C(=N2)NC4=CC=NC=C4)F
In short: as §1

[3] = compound: C1=CC(=CC=C1C2=NC3=C(N2)C=C(C=C3)C(=O)N)OC4=CC=C(C=C4)Cl
In short: as §1

[4] = compound: C1=CC2=C(C=CC(=C2)/C=C\3/C(=O)NC(=NCC4=CC=CS4)S3)N=C1
In short: as §1

[5] = compound: C1=CC2=NC=CN=C2C=C1/C=C/3\C(=O)NC(=O)S3
In short: as §1

[6] = compound: C1=CC=C(C=C1)C2=NC(=C(N2)C3=CC=NC=C3)C4=CC(=C(C=C4)Cl)O
In short: as §1

[7] = compound: C1=CC=C2C(=C1)C3=NNC4=CC=CC(=C43)C2=O
In short: as §1

[8] = compound: C1CCN(C1)C(=O)NC2=CC=CC(=C2)NC3=NC=C(C(=N3)NCCC4=CN=CN4)Br
In short: as §1

[9] = compound: C1CN(CCC1(CC2=CC=C(C=C2)Cl)N)C3=NC=NC4=C3C=CN4
In short: as §1

IRAK-1-4 Inhibitor I = compound: C1COCCN1CCN2C3=CC=CC=C3N=C2NC(=O)C4=CC(=CC=C4)[N+](=O)[O-] [IRAK-1-4 Inhibitor I]
In short: as §1

ibrutinib = compound: C=CC(=O)N1CCC[C@@H](n2nc(-c3ccc(Oc4ccccc4)cc3)c3c(N)ncnc32)C1 [ibrutinib]
In short: as §1

[10] = compound: CC(=O)c1cnc2ccc(-c3cc(Cl)c(O)c(Cl)c3)nc2c1N[C@H]1CC[C@H](CN(C)C)CC1
In short: as §1

ralimetinib = compound: CC(C)(C)Cn1c(N)nc2ccc(-c3[nH]c(C(C)(C)C)nc3-c3ccc(F)cc3)nc21 [ralimetinib]
In short: as §1

[11] = compound: CC(C)(O)CC(=O)NCCn1ccc2ncnc(Nc3ccc(Oc4cccc(C(F)(F)F)c4)c(Cl)c3)c21
In short: as §1

[12] = compound: CC(C)C1=C2N=C(C=C(N2N=C1)NCC3=CC=CC=C3)NCCCCCCN
In short: as §1

[13] = compound: CC(C)C[C@@H](C=O)NC(=O)[C@H](CC(C)C)NC(=O)[C@H](CC(C)C)NC(=O)OCc1ccccc1
In short: as §1

pinometostat = compound: CC(C)N(C[C@H]1O[C@@H](n2cnc3c(N)ncnc32)[C@H](O)[C@@H]1O)[C@H]1C[C@@H](CCc2nc3cc(C(C)(C)C)ccc3[nH]2)C1 [pinometostat]
In short: as §1

[14] = compound: CC1=C(C(CC(=O)N1)C2=CC=C(C=C2)C(F)(F)F)C(=O)NC3=C(C=C4C(=C3)C=NN4)F
In short: as §1

[15] = compound: CC1=C(C2=C(C=C1)C(=O)C3=CC=CC=C3N2CCCN)C
In short: as §1

Measured: log2 fold change

MAGOHB (UniProt Q96A72)
inactive: erlotinib 0.011 | [1] 0.124 | [2] 0.025 | [3] -0.002 | [4] -0.16 | [5] -0.013 | [6] -0.032 | [7] 0.071 | [8] -0.157 | [9] -0.061 | IRAK-1-4 Inhibitor I -0.031 | ibrutinib 0.004 | [10] 0.25 | ralimetinib -0.094 | [11] 0.015 | [12] 0.061 | [13] 0 | pinometostat -0.022 | [14] -0.034 | [15] 0.028

MAGED1 isoform 2 (UniProt Q9Y5V3)
inactive: erlotinib 0.024 | [1] 0.044 | [2] -0.311 | [3] -0.059 | [4] -0.064 | [7] -0.012 | [10] 0.03 | [11] -0.136 | [12] 0 | [14] 0.019

IRF3 (UniProt Q14653)
Chain of UniProt Q14653 (Q14653 whole entry, looked up): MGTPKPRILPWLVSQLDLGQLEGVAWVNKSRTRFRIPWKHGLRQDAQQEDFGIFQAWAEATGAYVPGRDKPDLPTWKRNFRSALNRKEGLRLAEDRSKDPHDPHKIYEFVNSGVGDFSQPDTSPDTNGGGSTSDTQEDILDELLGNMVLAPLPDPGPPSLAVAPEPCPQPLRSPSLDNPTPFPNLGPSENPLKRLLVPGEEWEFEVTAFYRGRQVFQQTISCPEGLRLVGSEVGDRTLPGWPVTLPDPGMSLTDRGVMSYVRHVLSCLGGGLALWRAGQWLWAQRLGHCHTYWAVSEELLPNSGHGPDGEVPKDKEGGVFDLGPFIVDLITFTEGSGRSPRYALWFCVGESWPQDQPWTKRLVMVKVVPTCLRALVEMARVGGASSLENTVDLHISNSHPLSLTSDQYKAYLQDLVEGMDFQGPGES
inactive: erlotinib 0.042 | [1] 0.056 | [2] 0.019 | [3] -0.022 | [4] 0.046 | [5] -0.022 | [6] -0.036 | [7] 0 | [8] -0.055 | [9] -0.008 | IRAK-1-4 Inhibitor I 0.002 | ibrutinib 0.13 | [10] -0.019 | ralimetinib -0.037 | [11] 0 | [12] -0.065 | [13] -0.015 | pinometostat -0.002 | [14] 0.04 | [15] 0.02

ITM2C (UniProt Q9NQX7)
active: [12] -0.445
inactive: erlotinib -0.078 | [1] -0.019 | [2] 0.013 | [3] -0.297 | [4] -0.023 | [5] 0.062 | [6] -0.029 | [7] 0.052 | ibrutinib -0.069 | [10] -0.07 | ralimetinib -0.063 | [11] -0.186 | [13] 0.036 | [14] -0.368

ME2 (UniProt P23368)
inactive: erlotinib -0.017 | [1] -0.017 | [2] 0.01 | [3] -0.078 | [4] 0.036 | [5] -0.024 | [6] 0.055 | [7] -0.061 | [8] 0.008 | [9] 0.081 | IRAK-1-4 Inhibitor I 0.009 | ibrutinib -0.039 | [10] 0.213 | ralimetinib -0.003 | [11] 0.036 | [12] 0.152 | [13] 0.025 | pinometostat -0.021 | [14] -0.048 | [15] -0.042

MED8 isoform 2 (UniProt Q96G25)
Chain of UniProt Q96G25 (Q96G25 whole entry, looked up): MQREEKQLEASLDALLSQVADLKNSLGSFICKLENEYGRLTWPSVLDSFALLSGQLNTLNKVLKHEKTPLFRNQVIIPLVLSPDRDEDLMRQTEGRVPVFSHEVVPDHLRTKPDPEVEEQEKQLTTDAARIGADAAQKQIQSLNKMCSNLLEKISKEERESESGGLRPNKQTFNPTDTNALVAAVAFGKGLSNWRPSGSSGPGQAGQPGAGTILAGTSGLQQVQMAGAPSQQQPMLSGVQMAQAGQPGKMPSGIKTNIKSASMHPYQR
inactive: erlotinib 0.017 | [1] -0.19 | [2] -0.056 | [3] 0.035 | [4] -0.031 | [5] 0.152 | [6] -0.153 | [7] -0.196 | IRAK-1-4 Inhibitor I -0.051 | ibrutinib 0.038 | [10] -0.216 | ralimetinib -0.013 | [11] -0.081 | [12] 0.05 | [13] 0.06 | pinometostat -0.043 | [14] 0.016

LGALS8 isoform 2 (UniProt O00214)
Chain of UniProt O00214 (O00214 whole entry, looked up): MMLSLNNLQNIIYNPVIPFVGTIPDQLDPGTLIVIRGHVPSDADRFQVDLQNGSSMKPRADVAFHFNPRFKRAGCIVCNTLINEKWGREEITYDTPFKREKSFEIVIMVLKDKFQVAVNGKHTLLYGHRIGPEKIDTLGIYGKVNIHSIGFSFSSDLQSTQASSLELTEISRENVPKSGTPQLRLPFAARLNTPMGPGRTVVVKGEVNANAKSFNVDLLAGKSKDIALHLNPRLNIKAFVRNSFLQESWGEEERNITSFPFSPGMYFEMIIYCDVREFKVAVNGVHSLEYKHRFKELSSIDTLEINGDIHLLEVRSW
inactive: erlotinib -0.011 | [1] -0.034 | [2] -0.282 | [3] 0.062 | [4] -0.038 | [5] -0.059 | [7] 0.036 | [8] 0.043 | [9] 0.039 | IRAK-1-4 Inhibitor I -0.027 | ibrutinib -0.262 | [10] 0.049 | [11] 0.092 | [12] 0.123 | pinometostat 0.11 | [15] 0.096

LMBRD1 (UniProt Q9NUN5)
active: [12] -0.708
inactive: erlotinib 0.075 | [1] -0.055 | [2] 0.211 | [3] -0.014 | [4] 0.226 | [5] 0.113 | [6] -0.051 | [7] -0.027 | [8] -0.142 | [9] 0.033 | ibrutinib 0.036 | [10] 0.026 | ralimetinib 0.088 | [11] -0.059 | [13] -0.022 | [14] 0.088 | [15] -0.086

MAP4 isoform 5 (UniProt P27816)
inactive: erlotinib 0.056 | [1] -0.214 | [2] 0.038 | [3] -0.067 | [4] -0.031 | [5] -0.116 | [6] -0.051 | [7] 0.152 | ibrutinib 0.076 | [10] 0.142 | ralimetinib -0.019 | [11] 0.052 | [12] 0.083 | [13] 0.014 | [14] 0.298

LPIN3 isoform 2 (UniProt Q9BQK8)
inactive: erlotinib 0.053 | [1] 0.062 | [2] 0.038 | [3] -0.045 | [4] 0.108 | [5] 0.022 | [6] -0.048 | [7] 0.022 | [8] 0.002 | [9] -0.014 | ibrutinib -0.041 | [10] -0.164 | ralimetinib -0.024 | [11] -0.14 | [12] 0.027 | [13] 0.073 | [14] -0.019 | [15] 0.099

LRRFIP1 isoform 4 (UniProt Q32MZ4)
Chain of UniProt Q32MZ4 (Q32MZ4 whole entry, looked up): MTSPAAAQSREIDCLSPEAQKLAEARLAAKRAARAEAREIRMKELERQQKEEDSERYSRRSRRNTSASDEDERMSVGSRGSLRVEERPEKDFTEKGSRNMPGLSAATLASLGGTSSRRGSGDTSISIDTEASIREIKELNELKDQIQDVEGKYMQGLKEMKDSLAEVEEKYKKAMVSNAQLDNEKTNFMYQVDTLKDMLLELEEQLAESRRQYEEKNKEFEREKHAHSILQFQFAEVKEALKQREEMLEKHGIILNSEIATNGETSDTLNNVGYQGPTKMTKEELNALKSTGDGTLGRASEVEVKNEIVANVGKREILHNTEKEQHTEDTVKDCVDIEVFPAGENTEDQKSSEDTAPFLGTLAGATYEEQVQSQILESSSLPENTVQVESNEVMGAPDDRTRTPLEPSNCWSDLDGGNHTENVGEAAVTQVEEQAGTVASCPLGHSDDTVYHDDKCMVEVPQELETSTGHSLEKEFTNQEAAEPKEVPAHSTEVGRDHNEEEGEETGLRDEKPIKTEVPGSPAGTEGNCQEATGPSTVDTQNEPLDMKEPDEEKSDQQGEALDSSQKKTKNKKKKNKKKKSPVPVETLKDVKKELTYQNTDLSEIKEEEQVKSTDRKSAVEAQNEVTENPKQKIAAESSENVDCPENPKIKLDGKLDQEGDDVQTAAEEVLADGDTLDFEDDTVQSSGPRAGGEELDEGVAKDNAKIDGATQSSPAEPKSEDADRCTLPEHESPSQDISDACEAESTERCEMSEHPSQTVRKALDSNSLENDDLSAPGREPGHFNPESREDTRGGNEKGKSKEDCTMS
inactive: erlotinib -0.122 | [2] -0.121 | [3] -0.006 | [4] -0.045 | [7] 0.072 | IRAK-1-4 Inhibitor I -0.06 | [10] 0.163 | [11] -0.019 | [12] 0.031 | pinometostat -0.019
active: [1] -1.2

KIF11 (UniProt P52732)
Chain of UniProt P52732 (P52732 whole entry, looked up): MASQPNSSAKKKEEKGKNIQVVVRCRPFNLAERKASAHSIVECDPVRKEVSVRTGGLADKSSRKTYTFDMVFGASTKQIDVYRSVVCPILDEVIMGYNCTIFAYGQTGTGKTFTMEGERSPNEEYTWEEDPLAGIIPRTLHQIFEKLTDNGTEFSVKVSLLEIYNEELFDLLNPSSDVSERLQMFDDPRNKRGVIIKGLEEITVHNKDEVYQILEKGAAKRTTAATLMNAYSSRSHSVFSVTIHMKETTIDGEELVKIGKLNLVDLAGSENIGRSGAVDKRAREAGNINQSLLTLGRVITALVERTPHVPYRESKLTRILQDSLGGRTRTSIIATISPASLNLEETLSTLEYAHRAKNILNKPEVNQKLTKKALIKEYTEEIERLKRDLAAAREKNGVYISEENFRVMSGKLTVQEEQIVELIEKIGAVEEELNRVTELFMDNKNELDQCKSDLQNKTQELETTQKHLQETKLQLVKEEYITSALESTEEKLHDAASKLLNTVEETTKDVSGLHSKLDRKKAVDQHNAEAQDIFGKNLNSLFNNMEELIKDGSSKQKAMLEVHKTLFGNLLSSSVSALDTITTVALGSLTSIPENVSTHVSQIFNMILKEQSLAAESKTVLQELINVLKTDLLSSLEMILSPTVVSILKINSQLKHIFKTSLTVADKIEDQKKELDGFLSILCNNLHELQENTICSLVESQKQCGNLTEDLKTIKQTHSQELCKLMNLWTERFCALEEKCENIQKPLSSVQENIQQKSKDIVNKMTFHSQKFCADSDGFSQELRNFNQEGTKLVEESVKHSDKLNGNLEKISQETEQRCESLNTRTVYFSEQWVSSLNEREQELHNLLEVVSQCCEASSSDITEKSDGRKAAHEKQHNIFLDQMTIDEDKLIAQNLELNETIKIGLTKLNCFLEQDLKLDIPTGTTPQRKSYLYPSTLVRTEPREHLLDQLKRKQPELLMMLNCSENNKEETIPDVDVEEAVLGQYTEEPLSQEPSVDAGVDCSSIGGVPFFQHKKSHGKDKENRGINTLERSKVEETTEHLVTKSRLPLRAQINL
inactive: erlotinib 0.042 | [1] 0.032 | [2] -0.106 | [3] -0.058 | [4] 0.038 | [5] 0.012 | [6] -0.168 | [7] 0.011 | [8] -0.017 | [9] -0.158 | IRAK-1-4 Inhibitor I -0.097 | ibrutinib -0.049 | [10] 0.063 | ralimetinib 0.045 | [11] -0.024 | [12] -0.229 | [13] 0.04 | pinometostat 0.188 | [14] 0.006 | [15] -0.014

LMBR1 isoform 3 (UniProt Q8WVP7)
inactive: erlotinib 0.148 | [1] -0.016 | [2] -0.034 | [3] 0.071 | [4] -0.046 | [5] 0.081 | [6] -0.14 | [7] -0.013 | [8] 0.037 | [9] 0.15 | IRAK-1-4 Inhibitor I -0.013 | ibrutinib -0.006 | [10] -0.054 | ralimetinib -0.02 | [11] -0.037 | [12] -0.453 | [13] -0.004 | pinometostat 0.012 | [15] -0.244

LUZP1 (UniProt Q86V48)
Chain of UniProt Q86V48 (Q86V48 whole entry, looked up): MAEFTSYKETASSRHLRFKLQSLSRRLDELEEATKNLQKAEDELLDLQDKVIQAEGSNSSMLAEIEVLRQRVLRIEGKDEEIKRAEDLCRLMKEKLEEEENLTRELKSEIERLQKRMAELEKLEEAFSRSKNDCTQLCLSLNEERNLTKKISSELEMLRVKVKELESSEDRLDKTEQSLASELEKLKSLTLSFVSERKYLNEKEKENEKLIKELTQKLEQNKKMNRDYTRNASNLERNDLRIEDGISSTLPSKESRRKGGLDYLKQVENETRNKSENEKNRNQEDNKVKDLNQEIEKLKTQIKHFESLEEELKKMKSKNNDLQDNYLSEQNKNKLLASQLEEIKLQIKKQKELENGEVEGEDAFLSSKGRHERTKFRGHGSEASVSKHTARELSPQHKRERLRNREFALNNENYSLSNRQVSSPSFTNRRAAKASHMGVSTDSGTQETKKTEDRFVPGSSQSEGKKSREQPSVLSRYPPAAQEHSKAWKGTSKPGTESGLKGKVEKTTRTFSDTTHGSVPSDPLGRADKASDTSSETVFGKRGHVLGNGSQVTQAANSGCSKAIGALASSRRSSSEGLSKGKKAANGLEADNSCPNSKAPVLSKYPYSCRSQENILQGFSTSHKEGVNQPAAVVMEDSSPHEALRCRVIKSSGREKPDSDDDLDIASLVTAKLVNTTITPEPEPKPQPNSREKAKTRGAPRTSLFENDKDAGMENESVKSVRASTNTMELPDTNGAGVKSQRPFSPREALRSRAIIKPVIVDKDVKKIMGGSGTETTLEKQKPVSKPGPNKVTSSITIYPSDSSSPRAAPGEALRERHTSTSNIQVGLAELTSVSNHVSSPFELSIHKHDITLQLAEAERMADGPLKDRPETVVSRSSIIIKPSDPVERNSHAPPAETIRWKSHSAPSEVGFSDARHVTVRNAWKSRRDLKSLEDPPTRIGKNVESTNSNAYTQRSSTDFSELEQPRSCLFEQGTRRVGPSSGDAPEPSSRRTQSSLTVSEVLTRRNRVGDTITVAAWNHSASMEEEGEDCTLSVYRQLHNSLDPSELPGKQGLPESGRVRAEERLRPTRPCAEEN
inactive: erlotinib -0.094 | [1] -0.035 | [2] -0.328 | [3] -0.01 | [4] -0.131 | [5] -0.095 | [6] -0.091 | [7] -0.187 | [8] -0.06 | [9] -0.297 | IRAK-1-4 Inhibitor I -0.136 | ibrutinib -0.074 | [10] 0.275 | ralimetinib 0.08 | [11] 0.114 | [12] 0.019 | [13] 0.139 | pinometostat 0.113 | [14] 0.124 | [15] 0.079

MELK (UniProt Q14680)
active: [10] -0.84
inactive: erlotinib 0.067 | [1] -0.067 | [2] 0.018 | [3] 0.027 | [4] 0.033 | [5] 0.009 | [7] 0.031 | [8] -0.027 | [9] -0.086 | IRAK-1-4 Inhibitor I 0.021 | ibrutinib 0.032 | [11] -0.085 | [12] 0.092 | pinometostat 0.013 | [14] 0.337 | [15] 0.011

MAP2K1 (UniProt Q02750)
Chain of UniProt Q02750 (Q02750 whole entry, looked up): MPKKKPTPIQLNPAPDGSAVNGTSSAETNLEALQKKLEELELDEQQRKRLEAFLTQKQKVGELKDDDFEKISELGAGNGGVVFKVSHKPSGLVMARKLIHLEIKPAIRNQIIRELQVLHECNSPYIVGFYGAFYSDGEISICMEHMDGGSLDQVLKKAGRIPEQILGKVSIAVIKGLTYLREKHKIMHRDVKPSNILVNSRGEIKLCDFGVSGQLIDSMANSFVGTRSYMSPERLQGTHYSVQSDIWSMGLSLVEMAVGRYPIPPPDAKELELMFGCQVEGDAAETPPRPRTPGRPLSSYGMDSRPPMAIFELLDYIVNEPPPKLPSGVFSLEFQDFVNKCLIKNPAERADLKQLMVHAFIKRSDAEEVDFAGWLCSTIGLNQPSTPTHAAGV
inactive: erlotinib -0.012 | [1] 0.001 | [2] 0.037 | [3] -0.001 | [4] 0.074 | [5] 0.014 | [6] -0.028 | [7] -0.005 | [8] -0.002 | [9] -0.003 | IRAK-1-4 Inhibitor I 0.047 | ibrutinib -0.016 | ralimetinib 0.004 | [11] -0.066 | [12] 0.023 | [13] 0.015 | pinometostat -0.061 | [14] 0.008 | [15] 0.026
active: [10] -0.349

MAIP1 (UniProt Q8WWC4)
inactive: erlotinib -0.02 | [1] 0.006 | [2] -0.012 | [3] 0.002 | [4] 0.02 | [5] 0.042 | [6] 0.066 | [7] 0.037 | [8] -0.024 | [9] 0.012 | IRAK-1-4 Inhibitor I 0 | ibrutinib -0.014 | [10] -0.004 | ralimetinib -0.028 | [11] 0.09 | [12] -0.201 | [13] -0.026 | pinometostat -0.042 | [14] -0.011 | [15] 0.052

KLHL18 (UniProt O94889)
Chain of UniProt O94889 (O94889 whole entry, looked up): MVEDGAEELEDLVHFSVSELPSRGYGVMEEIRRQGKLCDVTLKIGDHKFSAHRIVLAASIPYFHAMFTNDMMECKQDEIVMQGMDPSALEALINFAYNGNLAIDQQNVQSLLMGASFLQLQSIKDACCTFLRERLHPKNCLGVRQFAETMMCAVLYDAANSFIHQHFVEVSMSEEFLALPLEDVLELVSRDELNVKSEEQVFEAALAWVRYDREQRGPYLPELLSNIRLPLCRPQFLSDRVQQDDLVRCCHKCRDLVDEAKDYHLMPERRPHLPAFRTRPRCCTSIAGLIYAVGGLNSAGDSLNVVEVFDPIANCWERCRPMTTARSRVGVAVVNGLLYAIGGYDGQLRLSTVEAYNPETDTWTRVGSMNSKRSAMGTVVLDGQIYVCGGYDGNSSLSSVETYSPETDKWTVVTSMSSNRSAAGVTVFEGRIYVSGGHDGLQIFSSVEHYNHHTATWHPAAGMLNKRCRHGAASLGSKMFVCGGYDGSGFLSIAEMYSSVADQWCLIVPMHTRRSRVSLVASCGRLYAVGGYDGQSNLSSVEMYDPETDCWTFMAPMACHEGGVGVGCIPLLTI
inactive: erlotinib -0.011 | [1] 0 | [2] 0.12 | [3] 0.022 | [4] 0.031 | [5] -0.02 | [6] -0.042 | [7] -0.085 | [8] -0.042 | [9] -0.026 | ibrutinib 0.082 | [10] 0.104 | ralimetinib 0.055 | [11] 0.006 | [12] -0.117 | [13] -0.111 | [14] 0.026 | [15] 0.088
